For 6 molecules, composite z-score, z-score and composite Z-score results are on record in PubChem BioAssay.

Calls of active or inactive are those of the source.

In experiment [1] the test system is Human papillomavirus type 1a protein E7 (residues 44-93). Briefly: small molecules binding HPV E7 44-93 – biochemical, small-molecule microarray, residues 44-93, 635 nm fluorescence, primary screen (AID 1108).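 Also: E7 fragment applied at 1 µg/mL in TBST for 1 h at 4 C; score combines spot fluorescence with its signal to noise ratio.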 The conditions noted are these: fluorescence 635 nm, higher = more signal.
Experiment [2] is described as follows: hepatitis C replication reporter changes, two-sided – Huh7 cells, luciferase reporter, HCV replication inhibitor project, primary screen (AID 1109).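 Also: huh7 hepatoma cells harbouring a luciferase neomycin HCV replicon reporter; luciferase luminescence as measure of HCV replicon replication; test concentration not given here.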 The conditions noted are these: Huh7 HCV replicon luciferase reporter, 48 h; higher = more signal. (In general: A reporter such as luciferase makes a cellular process visible.)
In experiment [3] the target is Left-right determination factor 2 (Homo sapiens) (UniProt O00292). Briefly: small molecules binding LEFTY2 protein – biochemical, small-molecule microarray, 635 nm fluorescence scan, primary screen (AID 1110). Conditions: higher = more signal.
Experiment [4] addresses Calmodulin-1 (Homo sapiens) (UniProt P0DP23). Briefly: small molecules binding calmodulin-1 with EGTA – biochemical, small-molecule microarray, Cy5-labelled CALM1, profiling panel (AID 1111).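 Also: labelled calmodulin applied in Tris saline Tween buffer holding calcium plus EGTA and DTT.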 Conditions: Cy5-CALM1 binding fluorescence, higher = more signal.
Experiment [5] shares this target. Description: small molecules binding Ca-loaded calmodulin-1 – biochemical, small-molecule microarray, Cy5-labelled CALM1, plus calcium, artefact control for SMM control-protein annotation, profiling panel (AID 1112).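 Also: score merges spot fluorescence with signal to noise from triplicate slides.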 Conditions: Cy5-CALM1 binding fluorescence, higher = more signal.
The nature of experiment [6]: probe aWnt5a binding to arrayed compounds – biochemical, biotinylated probe, 635/667 nm fluorescence, primary screen (AID 1113).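 Also: score merges 667 nm fluorescence intensity with signal-to-noise per printed feature.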 The conditions noted are these: small-molecule microarray, higher = more signal.
Experiment [7] can be described thus: probe aShh binding to arrayed compounds – biochemical, biotinylated probe, 635/667 nm fluorescence, primary screen (AID 1114).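 Also: probe is biotin-labelled aShh protein from a stem cell growth factor screen; measures binding of labelled protein to compounds printed on the slide; score merges feature fluorescence at 667 nm with signal-to-noise.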 The conditions noted are these: small-molecule microarray, higher = more signal.
Experiment [8] is described as follows: probe aNog binding to arrayed compounds – biochemical, biotinylated probe, 635/667 nm fluorescence, primary screen (AID 1115).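 Also: probe is biotinylated aNog protein used at 0.15 µg/mL for 1 h at 4 C; z-score combines 667 nm fluorescence of each spot with its signal to noise.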 The conditions noted are these: small-molecule microarray, higher = more signal.
Experiment [9] deals with Torsin-1A-interacting protein 1 (Homo sapiens) (UniProt Q5JTV8). Briefly: compound microarray binding of lysate hLAP1 – cell lysate, small-molecule microarray, COS7 lysate, 635/667 nm fluorescence, primary screen (AID 1116). Conditions: 635 nm fluorescence, higher = more signal.
Experiment [10] has as its target Alpha-bungarotoxin (Bungarus multicinctus) (UniProt P60615). Briefly: compounds binding labelled alpha-BTX control protein – biochemical, small-molecule microarray, Alexa647 label, 635/667 nm fluorescence, artefact control for SMM control protein annotation, profiling panel (AID 1117). Conditions: alpha-BTX-A647 binding fluorescence, higher = more signal.
A further experiment addresses Albumin (Bos taurus) (UniProt P02769). Briefly: compounds binding labelled BSA control protein – biochemical, small-molecule microarray, Alexa647 label, 635/667 nm fluorescence, artefact control for SMM control protein annotation, profiling panel (AID 1118).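 Also: score merges 667 nm emission intensity and signal-to-noise per printed compound spot.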 Conditions: BSA-A647 binding, fluorescence 635 nm, higher = more signal.
Experiment [11] in a line: probe aXIP binding to arrayed compounds – biochemical, NeuroSMM set, 635/667 nm fluorescence, primary screen (AID 1119).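 Also: probe is the protein aXip251-270 applied at 1 µg/mL to compound-printed slides; binding of probe to printed compounds measured as 667 nm fluorescence plus signal to noise.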 Conditions: small-molecule microarray, higher = more signal, called active from +8 up or from −8 down.
A short description of experiment [12]: probe aNOTCH3 binding on compound microarray – biochemical, small-molecule microarray, 635/667 nm fluorescence, primary screen (AID 1120).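 Also: probe is a biotin-tagged antibody raised against NOTCH3 rather than NOTCH3 protein; score merges spot fluorescence near 667 nm with spot signal to noise.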 Conditions: higher = more signal.
A short description of experiment [13]: probe aNOTCH2 binding on compound microarray – biochemical, small-molecule microarray, 635/667 nm fluorescence, primary screen (AID 1121).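 Also: score merges feature fluorescence read at 667 nm with its signal to noise.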 Conditions: higher = more signal.
Experiment [14] concerns the target Carbonic anhydrase 2 (Homo sapiens) (UniProt P00918). Description: compounds binding carbonic anhydrase 2 – biochemical, small-molecule microarray, Alexa647-labelled CAII, profiling panel (AID 1122). Conditions: CAII-A647 binding fluorescence, higher = more signal.
Experiment [15] in a line: COS7 lysate on small-molecule microarray, probe aHis, 635 nm (AID 1123).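 Also: z-score combines 667nm fluorescence intensity with signal-to-noise per printed compound spot.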 The conditions noted are these: COS7 cell lysate, fluorescence, higher = more signal.
Experiment [16] is described as follows: probe aLAP1 signal on lysate-treated microarray – cell lysate, small-molecule microarray, COS7 lysate, primary screen (AID 1124).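 Also: lysate comes from COS7 cells expressing LAP1 and is applied at 0.3 µg/mL; score merges spot fluorescence near 667 nm with signal-to-noise over triplicate slides.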 Conditions: probe aLAP1, fluorescence, higher = more signal.
The next experiment concerns Sam68 (KHDRBS1). Briefly: compounds binding KHDRBS1 protein – biochemical, small-molecule microarray, 635 nm fluorescence, primary screen (AID 1125).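 Also: score merges 667 nm channel intensity with signal to noise over triplicate slides.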 Conditions: higher = more signal.
The subject of experiment [17] is Chordin-like protein 2 (CHRDL2). Briefly: compounds binding chordin-like 2 – biochemical, small-molecule microarray, 635 nm fluorescence, primary screen (AID 1126).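 Also: printed compound slides probed with Chrdl2 protein at 4 µg/mL for 1 h at 4 C; score merges 667 nm emission intensity with signal to noise over three replicate slides.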 The conditions noted are these: fluorescence 635 nm, higher = more signal.
Experiment [18] addresses Concanavalin-A (Canavalia ensiformis) (UniProt P02866). Description: compounds binding concanavalin A lectin – biochemical, small-molecule microarray, Alexa647 label, 635 nm, artefact control for SMM control protein annotation, primary screen (AID 1127).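 Also: z combines 667 nm emission intensity with signal-to-noise across three replicate slides.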 Conditions: ConA-A647 binding fluorescence, higher = more signal.

Sequence of Albumin (Bos taurus) (P02769 whole entry, looked up): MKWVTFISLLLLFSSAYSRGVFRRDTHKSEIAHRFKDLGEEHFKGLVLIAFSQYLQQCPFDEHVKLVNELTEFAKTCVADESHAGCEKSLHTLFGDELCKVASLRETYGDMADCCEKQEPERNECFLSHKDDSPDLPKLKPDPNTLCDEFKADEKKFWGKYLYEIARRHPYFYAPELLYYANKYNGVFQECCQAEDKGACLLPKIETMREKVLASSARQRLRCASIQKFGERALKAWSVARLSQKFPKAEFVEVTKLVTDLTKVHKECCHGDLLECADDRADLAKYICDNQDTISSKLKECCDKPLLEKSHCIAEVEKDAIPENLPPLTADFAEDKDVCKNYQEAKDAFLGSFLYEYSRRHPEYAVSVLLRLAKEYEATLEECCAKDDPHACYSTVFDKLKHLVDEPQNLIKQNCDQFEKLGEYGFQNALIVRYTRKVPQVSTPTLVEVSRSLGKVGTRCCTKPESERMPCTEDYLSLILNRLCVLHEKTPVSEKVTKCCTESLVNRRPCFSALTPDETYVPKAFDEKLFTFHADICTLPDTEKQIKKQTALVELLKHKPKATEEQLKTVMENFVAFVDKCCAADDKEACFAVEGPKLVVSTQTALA
Sequence of Concanavalin-A (Canavalia ensiformis) (P02866 whole entry, looked up): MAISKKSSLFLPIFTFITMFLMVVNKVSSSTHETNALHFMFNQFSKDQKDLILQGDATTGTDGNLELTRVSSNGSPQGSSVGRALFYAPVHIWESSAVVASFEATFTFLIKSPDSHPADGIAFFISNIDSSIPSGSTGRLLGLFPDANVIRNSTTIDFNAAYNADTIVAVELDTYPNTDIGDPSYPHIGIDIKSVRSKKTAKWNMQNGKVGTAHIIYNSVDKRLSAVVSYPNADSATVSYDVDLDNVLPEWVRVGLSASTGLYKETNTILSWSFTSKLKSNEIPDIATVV
Sequence of Alpha-bungarotoxin (Bungarus multicinctus) (P60615 whole entry, looked up): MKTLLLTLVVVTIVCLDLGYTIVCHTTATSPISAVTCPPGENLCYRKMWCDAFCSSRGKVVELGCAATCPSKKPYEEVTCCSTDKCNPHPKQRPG
Sequence of Torsin-1A-interacting protein 1 (Homo sapiens) (Q5JTV8 whole entry, looked up): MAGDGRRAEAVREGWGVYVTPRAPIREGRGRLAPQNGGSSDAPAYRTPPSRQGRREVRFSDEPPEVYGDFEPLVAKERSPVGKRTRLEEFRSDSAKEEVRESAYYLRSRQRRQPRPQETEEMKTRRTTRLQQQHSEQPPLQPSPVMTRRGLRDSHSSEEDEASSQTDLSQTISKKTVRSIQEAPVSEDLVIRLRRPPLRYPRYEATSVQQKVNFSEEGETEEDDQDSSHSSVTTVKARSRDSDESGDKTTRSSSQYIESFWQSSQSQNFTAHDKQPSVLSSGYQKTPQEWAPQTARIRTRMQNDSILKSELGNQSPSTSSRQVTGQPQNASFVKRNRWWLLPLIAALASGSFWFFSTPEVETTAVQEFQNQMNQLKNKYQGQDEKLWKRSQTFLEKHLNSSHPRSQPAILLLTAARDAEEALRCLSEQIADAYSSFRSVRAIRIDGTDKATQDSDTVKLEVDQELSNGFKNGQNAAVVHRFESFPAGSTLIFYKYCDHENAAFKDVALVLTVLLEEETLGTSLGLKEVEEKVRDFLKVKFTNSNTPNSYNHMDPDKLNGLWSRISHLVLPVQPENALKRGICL
Sequence of Left-right determination factor 2 (Homo sapiens) (O00292 whole entry, looked up): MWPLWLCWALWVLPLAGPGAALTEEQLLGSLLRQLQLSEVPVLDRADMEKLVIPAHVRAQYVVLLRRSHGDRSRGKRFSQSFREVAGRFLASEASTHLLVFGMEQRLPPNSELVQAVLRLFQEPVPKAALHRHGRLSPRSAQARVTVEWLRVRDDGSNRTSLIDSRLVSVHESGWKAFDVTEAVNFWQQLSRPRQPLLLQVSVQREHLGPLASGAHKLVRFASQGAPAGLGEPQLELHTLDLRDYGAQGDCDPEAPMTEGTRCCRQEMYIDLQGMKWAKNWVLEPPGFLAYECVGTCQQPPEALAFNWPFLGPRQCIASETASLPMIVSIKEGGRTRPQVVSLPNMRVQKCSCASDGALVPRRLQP

Consider `[N-]=[N+]=Nc1ccccc1[C@H]1OC(c2ccc(OCCCO)cc2)=N[C@@]1(Cc1ccccc1)C(=O)N1CCOCC1`, for which the composite z-score in experiment [1] is 1.1; in experiment [3] it was 0.103; in experiment [4], 2.25; in [5] it was 0.937; in experiment [6], -0.0748; in experiment [7], 0.886. Further, the composite z-score in [8] came to 0.88; in [9], 1.32; in experiment [10] it was 1.73; with Albumin (Bos taurus) it was 1.05; in [12], 0.223; in [13] it was 0.132. The composite z-score in experiment [14] came out at 0.523; in experiment [15], 2.89; in experiment [16], 1.09; in the experiment on Sam68 (KHDRBS1), 1.29; in experiment [17], 0.311; in experiment [18] it was 1.14. In [2], this molecule had a z-score of -2.37. In experiment [11], the composite Z-score is 1.39 (inactive).

Take `COCCOC(=O)N1C(=O)[C@@]2(c3cc(C#CC4(O)CCCCCC4)ccc31)[C@H](c1ccccc1OCCO)N1[C@H](c3ccccc3)[C@H](c3ccccc3)OC(=O)[C@H]1[C@@H]2C(=O)N1CCc2cc(OC)c(OC)cc2C1`: the composite z-score was 1.43 in experiment [1]; 0.21 in [3]; 1.26 in experiment [4]; 0.57 in experiment [5]; -0.0704 in experiment [6]; -0.0289 in [7]. Besides, the composite z-score in experiment [8] was 0.268; in experiment [9], 1.24; in [10], 1.97; with Albumin (Bos taurus), 0.223; in experiment [12], 0.0039; in experiment [13], -0.0817. Also, the composite z-score in experiment [14] is 0.527; in [15], 1.89; in experiment [16] it was 0.612; in the experiment with Sam68 (KHDRBS1), 1.29; in experiment [17], -0.225; in experiment [18], 1.13. In addition, the z-score in experiment [2] is -2.42. Also, in [11], the composite Z-score was 0.758 (inactive).

Consider `O=C1OCC=C[C@H]2OC34C=CCN(Cn5nnc6ccccc65)C(=O)[C@H]3N(CCCCCO)C(=O)[C@@H]4[C@@H]12` (stereo not given in full), for which the composite z-score in [1] is -0.129; in [3], -1.3; in experiment [4] it was -0.497; in [5], 0.0598; in [6] it was 0.184; in [7], -0.209. Also, the composite z-score is 0.105 in [8]; 3.17 in experiment [9]; -0.464 in experiment [10]; -0.552 with Albumin (Bos taurus); -0.211 in [12]; -0.108 in experiment [13]. The composite z-score was 0.9 in experiment [14]; 1.34 in experiment [15]; 0.435 in experiment [16]; -0.171 in the experiment with Sam68 (KHDRBS1); -1.87 in [17]; -0.727 in experiment [18]. The z-score in [2] was -0.0996. Besides, the composite Z-score in experiment [11] is 0.177 (inactive).

As to `COCCOC(=O)N1C(=O)[C@@]2(c3cc(C#Cc4ccc(OC)cc4)ccc31)[C@H](c1ccc(O)cc1)N1[C@H](c3ccccc3)[C@H](c3ccccc3)OC(=O)[C@H]1[C@@H]2C(=O)Nc1nc2ccccc2s1`, the composite z-score is 1.37 in [1]; 0.389 in experiment [3]; 1.18 in [4]; 0.907 in experiment [5]; -0.0778 in [6]; -0.262 in experiment [7]. Besides, the composite z-score in experiment [8] was -0.129; in experiment [9] it was 0.373; in experiment [10], 0.912; with Albumin (Bos taurus) it was 0.576; in experiment [12] it was -0.0299; in experiment [13], -0.124. For the same molecule, the composite z-score in [14] is 0.537; in experiment [15] it was 1.54; in experiment [16], -0.0159; in the experiment on Sam68 (KHDRBS1), 1.3; in experiment [17] it was 0.0727; in [18], 1.16. In [2], this molecule displayed a z-score of -1. Further, the composite Z-score in experiment [11] is 0.303 (inactive).

In the case of `COc1cc2c(cc1O)C(c1cccs1)N(Cc1ccc([N+](=O)[O-])o1)CC2` (stereo not given), the composite z-score in [1] was 0.665; in experiment [3], -0.333; in [4], 1.5; in experiment [5], 0.33; in experiment [6] it was -0.0303; in experiment [7] it was 0.155. For the same molecule, the composite z-score was 1.19 in experiment [8]; -0.194 in experiment [9]; 0.766 in experiment [10]; 0.878 in the experiment with Albumin (Bos taurus); 0.029 in experiment [12]; 0.12 in experiment [13]. Further, the composite z-score in experiment [14] was 0.876; in experiment [15], 1.35; in experiment [16], 1.08; with Sam68 (KHDRBS1), 0.0376; in experiment [17], -0.57; in experiment [18], 0.364. This molecule also showed a z-score in [2] of -0.213. The composite Z-score in [11] is 3.03 (inactive).

Consider `COc1ccc(C#Cc2ccc3c(c2)[C@]2(C(=O)N3)[C@H](c3ccc(O)cc3)N3[C@H](c4ccccc4)[C@H](c4ccccc4)OC(=O)[C@H]3[C@@H]2C(=O)N2CCc3cc(OC)c(OC)cc3C2)cc1`, for which the composite z-score in [1] is 1.36; in [3] it was 0.406; in experiment [4], 1.02; in experiment [5] it was 0.745; in [6], -0.0643; in experiment [7], -0.161. In addition, the composite z-score in [8] was -0.0503; in experiment [9], 0.7; in [10], 1.67; with Albumin (Bos taurus), 0.719; in experiment [12], 0.0196; in experiment [13], -0.12. Besides, the composite z-score in [14] came to 0.459; in experiment [15] it was 1.33; in experiment [16], 0.326; in the experiment on Sam68 (KHDRBS1), 1.31; in experiment [17] it was 0.356; in experiment [18], 1.12. The same molecule returned a z-score in experiment [2] of -1.11. Besides, in experiment [11], the composite Z-score is 1.39 (inactive).
